# PubChem BioAssay (NCI)
# The panel holds about 83,000 compounds, 20% with a hit somewhere; the sample as a whole holds those more often.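 Cells were grown in 96-well plates and exposed to the test compound at a single concentration for 48 hours; results are reported as percent growth, with values below 10 considered active.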 Values without a mark were called inactive. The source made the active and inactive calls.
# How the values were obtained:
# Assay in all cases: NCI-60 one-dose screen, 48 h (100 = growth as untreated, 0 = no growth, -100 = all killed)
# Conditions in all cases: 10 µM unless noted
# NCI/ADR-RES ovarian = system: NCI/ADR-RES ovarian
# T-47D breast = system: T-47D breast
# BT-549 breast = system: BT-549 breast
# MDA-MB-435 melanoma = system: MDA-MB-435 melanoma
# SW-620 colon = system: SW-620 colon
# HCT-116 colon = system: HCT-116 colon
# HCC-2998 colon = system: HCC-2998 colon
# KM12 colon = system: KM12 colon
# MCF7 breast = system: MCF7 breast
SMILES,growth (NCI/ADR-RES ovarian),growth (T-47D breast),growth (BT-549 breast),growth (MDA-MB-435 melanoma),growth (SW-620 colon),growth (HCT-116 colon),growth (HCC-2998 colon),growth (KM12 colon),growth (MCF7 breast)
C[C@]12CC[C@H]3[C@@H](CC[C@]4(O)C[C@@H](O[C@@H]5O[C@H](CO)[C@@H](O[C@@H]6OC[C@@H](O)[C@H](O)[C@H]6O)[C@H](O)[C@H]5O)CC[C@]34C=O)[C@@]1(O)CC[C@@H]2C1=CC(=O)OC1,-66.3% (active),2.52% (active),5.05% (active),16.9%,8.41% (active),5.35% (active),38.8%,16.9%,
CC(=O)OCc1cc[c]([Hg][Cl])o1,77.1%,17.8%,14.3%,29.4%,25.4%,35.7%,,91.8%,
CC(=O)Nc1ccc(NC(=O)c2ccc([As](O)O)cc2)cc1,101%,48.3%,113%,99.8%,87.9%,101%,112%,124%,
COC(=O)[C@@H](C)C[C@H](Cc1ccccc1)NC(=O)c1csc([C@@H](C[C@H](C(C)C)N(C)C(=O)[C@@H](NC(=O)C23CC(NC(C)=O)(C2)C3)C2CC2)OC(C)=O)n1,97.8%,62.7%,51.5%,-16.5% (active),41.3%,20.6%,49.3%,28%,
COc1cc2c(c(OC)c1OC)-c1ccc([O-])c(=O)cc1[C@@H](NC(C)=O)CC2.COc1cc2c(c(OC)c1OC)-c1ccc([O-])c(=O)cc1[C@@H](NC(C)=O)CC2.[Cu+2],40.4%,41.1%,12.8%,-18.8% (active),19.3%,8.67% (active),-14.9% (active),6.75% (active),
C/C=C(\C)C(=O)O[C@@H]1C(O)[C@H]2OC(COC(=O)CCC(=O)CCCCCC[C@H](CCCCC)O[C@@H]3OC(C)[C@H](OC(C)=O)C(O)[C@H]3O2)[C@H]1OC(=O)/C=C/c1ccccc1 (stereo partly drawn),38.5%,-6.33% (active),22.1%,0.295% (active),24.6%,8.86% (active),39.3%,16.4%,
COc1cc([C@@H]2c3cc4c(cc3[C@H](OC(C)=O)[C@H]3COC(=O)[C@H]23)OCO4)cc(OC)c1OC,3.8% (active),57.8%,31.5%,-8.58% (active),27.3%,7.01% (active),15%,17.8%,
CC(=O)O[C@H]1C(=O)[C@@]2(C)[C@H]([C@H](OC(=O)c3ccccc3)[C@]3(O)C[C@H](OC(=O)[C@H](OC(=O)OC[C@@H]4COC(C)(C)O4)[C@@H](NC(=O)c4ccccc4)c4ccccc4)C(C)=C1C3(C)C)[C@]1(OC(C)=O)CO[C@@H]1C[C@@H]2O,80.9%,25.5%,12.5%,-77.7% (active),,5.09% (active),-4.98% (active),,11%
N#CC1(c2ccccc2)CCN(Cc2ccccc2)CC1,99.7%,100%,102%,95.2%,,104%,113%,99.7%,
C[N+]12CN3CN(CN(C3)C1)C2,97.9%,93%,113%,101%,,92.8%,99.3%,111%,97.3%
CC[C@H](C)[C@H](NC(=O)c1cccn1C)C(=O)N(C)[C@H](C[C@@H](OC(C)=O)c1nc(C(=O)N[C@@H](Cc2ccccc2)C[C@H](C)C(=O)OC)cs1)C(C)C,7.66% (active),64%,-27% (active),-18.2% (active),,-3.74% (active),18.4%,10%,15%
O=C(O)C1C(C(=O)O)C2(Cl)C(Cl)=C(Cl)C1(Cl)C2(Cl)Cl.[Hg] (stereo not drawn),102%,58%,88.1%,99.7%,,90.4%,116%,96.7%,52.2%
COC(=O)CCC1=C(C)c2cc3[n-]c(cc4nc(cc5[n-]c(cc1n2)c(CCC(=O)OC)c5C)C=C4C)cc3C.[Cd+2],83.5%,42.7%,-31.9% (active),23.1%,,79.8%,95.9%,13.3%,26.9%
CCOC(=O)[C@@H](C)C[C@H](Cc1ccccc1)NC(=O)c1csc([C@@H](C[C@H](C(C)C)N(C)C(=O)[C@H](CCC(C)C)NC(=O)[C@H]2CCCCN2C)OC(C)=O)n1,4.75% (active),64.9%,-24.5% (active),-1.75% (active),,,10%,13.9%,
COC(=O)[C@@H](C)C[C@H](Cc1ccc2ccccc2c1)NC(=O)c1csc([C@@H](C[C@H](C(C)C)N(C)C(=O)[C@@H](NC(=O)[C@H]2CCCCN2C)C(C)C)OC(C)=O)n1,60.3%,72.9%,-22.3% (active),19.7%,,51.4%,52.8%,36.2%,17%
ClCCN(CCCl)c1nc(Cl)c(C2CC(c3ccccc3)=NN2c2cc(Cl)cc(Cl)c2)s1 (stereo not drawn),103%,97.8%,107%,109%,,98.1%,105%,100%,97.5%

SMILES,growth (NCI/ADR-RES ovarian),growth (T-47D breast),growth (BT-549 breast),growth (MDA-MB-435 melanoma),growth (SW-620 colon),growth (HCT-116 colon),growth (HCC-2998 colon),growth (KM12 colon),growth (MCF7 breast)
Cc1cc(N(CCCl)CCCl)ccc1/C=N\NC(=O)c1ccncc1,80.5%,54.4%,75.1%,89.1%,,78.8%,107%,95.6%,62%
Cc1c(C)c([N+](=O)[O-])c(C)c(C)c1[N+](=O)[O-],107%,101%,106%,91.9%,,115%,104%,110%,107%
COc1cc(/C=C\c2cc(OC)c(OC)c(OC)c2)cc(NS(=O)(=O)c2cccc(Cl)c2)c1OC,7.73% (active),93.1%,24.1%,-20.2% (active),,2.62% (active),13.9%,5.83% (active),7.6% (active)
CN(C)CCCOc1ccc2c(c1)c(C(=O)C(=O)NCCO)cn2Cc1ccccc1,108%,95.2%,98.4%,103%,,98.7%,115%,104%,91.5%
CC[C@H](C)[C@H](NC(=O)C12CC(NC(C)=O)(C1)C2)C(=O)N(C)[C@H](C[C@@H](OC(C)=O)c1nc(C(=O)N[C@@H](Cc2ccccc2)C[C@H](C)C(=O)OC)cs1)C(C)C,80.5%,50.1%,4.76% (active),-59% (active),,3.73% (active),24.8%,12.5%,15.7%
Cc1cccc(N2CCN(C(C)C#N)CC2)c1 (stereo not drawn),96.9%,98.4%,92.4%,98.4%,,108%,96.9%,108%,99.3%
CCCC[C@H](NC(=O)[C@H]1CCCCN1C)C(=O)N(C)[C@H](C[C@@H](OC(C)=O)c1nc(C(=O)N[C@@H](Cc2ccccc2)C[C@H](C)C(=O)OCC)cs1)C(C)C,4.37% (active),38.6%,-25.6% (active),-6.84% (active),24.6%,,,13.1%,
Oc1c(O)c(Cl)c(Cl)c(Cl)c1Cl,11.7%,15.1%,52.5%,30.8%,,16.4%,72.8%,30.4%,13.5%
COc1cc(C=C2c3ccccc3C(=O)c3ccccc32)ccc1OCCCCOc1cc2c(cc1OC)C(=O)N1CCCC1C=N2 (stereo not drawn),6.1% (active),-30% (active),-40.2% (active),-57.6% (active),,-85.3% (active),-94.4% (active),-85.7% (active),
CC(C)(C)C(=O)OCOP(=O)(OCOC(=O)C(C)(C)C)C1CCCN(O)C1=O (stereo not drawn),1.93% (active),8.21% (active),4.85% (active),36.6%,,1.32% (active),5.6% (active),-3.46% (active),0.807% (active)
CCOP(=O)(Cc1ccc(C#N)cc1)OCC,108%,101%,109%,114%,,84.5%,,107%,88.6%
COC(=O)C1OC(Oc2ccc(N(CCCl)CCCl)cc2)C(OC(C)=O)C(OC(C)=O)C1OC(C)=O (stereo not drawn),92.9%,77.4%,95.3%,93.2%,,88.6%,96%,,57.8%
Nc1ncnc2n[nH]nc12,67.7%,4.78% (active),89.8%,75.1%,,65.1%,68.7%,70.4%,63.2%
CC[C@H](C)[C@H](NC(=O)[C@H]1CCCCN1C)C(=O)N(C)[C@H](CC(=O)c1nc(C(=O)N[C@@H](Cc2ccccc2)C[C@H](C)C(=O)O)cs1)C(C)C,113%,64.8%,63%,15.5%,,77.3%,87.9%,65.1%,23.1%
Cc1ccc(C(=O)NCCCOc2ccc(N)cc2Cl)cc1S(=O)(=O)F,103%,81.9%,98%,90.9%,,98.9%,106%,90.8%,103%
